The text below walks through data of PubChem BioAssay (NCI).

The panel holds about 83,000 compounds, 20% with a hit somewhere; the sample as a whole holds those more often.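 Each cell line was grown in a 96-well plate and treated with one concentration of compound for 48 hours. Values below 10 were considered active.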 Unmarked numbers belong to inactive results. Activity calls are given as the source filed them.

Some test systems named below: HCT-15 colon; HT29 colon; SNB-75 CNS; SNB-19 CNS; U251 CNS; PC-3 prostate; SK-MEL-5 melanoma; UACC-62 melanoma; LOX IMVI melanoma; SK-MEL-28 melanoma.
Holding throughout (assay): NCI-60 one-dose screen, 48 h (100 = growth as untreated, 0 = no growth, -100 = all killed)
What all share (conditions): 10 µM unless noted

`Clc1nc2ccccc2nc1CI`: the growth in the experiment with HCT-15 colon is 74.9%; in the experiment with HT29 colon, 117%; with SNB-75 CNS, 89.2%; with SNB-19 CNS, 103%; with U251 CNS, 113%; in the experiment on PC-3 prostate, 89.6%. Moreover, the growth in the experiment with SK-MEL-5 melanoma is 83%; in the experiment on UACC-62 melanoma, 100%; in the experiment with LOX IMVI melanoma, 8.23% (active); with SK-MEL-28 melanoma, 103%.
Take `C=C1C(=O)O[C@H]2[C@H]1CC/C(Cn1cc(-c3ccsc3)nn1)=C\CC[C@@]1(C)O[C@@H]21`: the growth with HCT-15 colon is -77.5% (active); in the experiment with HT29 colon it was -68.5% (active); with SNB-75 CNS it was 21.7%; with SNB-19 CNS, 59.8%; with U251 CNS, 4.91% (active); with PC-3 prostate, -20.4% (active). Further, the growth was -42.1% (active) in the experiment with SK-MEL-5 melanoma, -55.7% (active) in the experiment with UACC-62 melanoma, -94.3% (active) in the experiment with LOX IMVI melanoma and -54% (active) in the experiment with SK-MEL-28 melanoma.
Consider `NC(=O)NNC(=O)c1ccccc1`, for which the growth in the experiment on HCT-15 colon was 97.6%; in the experiment with HT29 colon, 113%; in the experiment with SNB-75 CNS it was 85.9%; in the experiment on SNB-19 CNS, 111%; with U251 CNS it was 97.7%; in the experiment with PC-3 prostate, 96.5%. Further, the growth is 104% with SK-MEL-5 melanoma, 104% with UACC-62 melanoma, 96.5% in the experiment on LOX IMVI melanoma and 117% in the experiment on SK-MEL-28 melanoma.
`C=C1C(=O)O[C@H]2[C@H]1CC/C(COC(=O)NCCc1cccc(OC)c1)=C\CC[C@@]1(C)O[C@@H]21`: the growth was 5.34% (active) with HCT-15 colon; 1.86% (active) with HT29 colon; 76.1% in the experiment on SNB-75 CNS; 56.9% in the experiment with SNB-19 CNS; 66% with U251 CNS; 50.5% in the experiment on PC-3 prostate. Also, the growth in the experiment with SK-MEL-5 melanoma is 87.6%; with UACC-62 melanoma it was 22.8%; in the experiment with LOX IMVI melanoma, 3% (active); in the experiment with SK-MEL-28 melanoma it was 46.7%.
For `N#CC1=C(N)n2nc(-c3ccncc3)nc2NC1c1cccc2ccccc12` (stereo not given), the growth is 90.4% with HCT-15 colon; 97.8% with HT29 colon; 67.6% with SNB-75 CNS; 92.8% in the experiment on SNB-19 CNS; 86.7% in the experiment on U251 CNS; 76% in the experiment on PC-3 prostate. For the same molecule, the growth with SK-MEL-5 melanoma was 88.6%; with UACC-62 melanoma it was 72.4%; with LOX IMVI melanoma, 79%; in the experiment on SK-MEL-28 melanoma, 106%.
Consider `CCCCCC(=O)OCc1ccccc1`, for which the growth with HCT-15 colon was 94.6%; in the experiment with HT29 colon it was 106%; in the experiment on SNB-75 CNS, 90.3%; in the experiment with SNB-19 CNS, 105%; in the experiment on U251 CNS, 103%; in the experiment with PC-3 prostate, 104%. In addition, the growth in the experiment with SK-MEL-5 melanoma is 104%; in the experiment on UACC-62 melanoma, 103%; in the experiment on LOX IMVI melanoma, 96.8%; in the experiment on SK-MEL-28 melanoma, 113%.
Regarding `Nc1c(C(=O)Nc2cccc(C(F)(F)F)c2)sc2nc3c(cc12)CCCCC3`, the growth is 50.5% in the experiment with HCT-15 colon; 20.6% in the experiment with HT29 colon; -38.2% (active) with SNB-75 CNS; 44.8% in the experiment on SNB-19 CNS; -57% (active) with U251 CNS; 53% in the experiment with PC-3 prostate. Moreover, the growth with SK-MEL-5 melanoma is 0.77% (active); in the experiment on UACC-62 melanoma, 12.8%; with LOX IMVI melanoma, 8.87% (active); in the experiment on SK-MEL-28 melanoma, 20.8%.
With `Cc1ccc2nc(-c3c(N)n[nH]c3CCCO)[nH]c(=O)c2c1`, the growth is 106% with HCT-15 colon; 104% in the experiment with HT29 colon; 91% in the experiment on SNB-75 CNS; 106% in the experiment with SNB-19 CNS; 105% in the experiment on U251 CNS; 92.3% in the experiment with PC-3 prostate. The growth in the experiment on SK-MEL-5 melanoma is 105%; in the experiment on UACC-62 melanoma, 100%; in the experiment on LOX IMVI melanoma, 101%; in the experiment with SK-MEL-28 melanoma, 115%.
As to `CC(C)CCN(CCCNc1c2c(nc3ccccc13)CCCC2)CCC(C)C`, the growth with HCT-15 colon is 72.9%; in the experiment on HT29 colon, 46.3%; in the experiment on SNB-75 CNS, 76.8%; in the experiment on SNB-19 CNS, 87.2%; in the experiment on U251 CNS, 65.1%; in the experiment with PC-3 prostate it was 73.6%. The growth in the experiment with SK-MEL-5 melanoma was 83.1%; in the experiment with UACC-62 melanoma, 97.2%; in the experiment with LOX IMVI melanoma, 76.4%; in the experiment on SK-MEL-28 melanoma it was 86.2%.
Regarding `CCOc1ccc(/C=C/C=N/NC(N)=S)cc1`, the growth with HCT-15 colon is 58.4%; in the experiment with HT29 colon, 62.1%; in the experiment with SNB-75 CNS it was 80.9%; in the experiment with SNB-19 CNS, 95.8%; with U251 CNS, 90.1%; in the experiment with PC-3 prostate it was 94.1%. Also, the growth in the experiment with SK-MEL-5 melanoma is 96%; in the experiment with UACC-62 melanoma, 81.9%; in the experiment with LOX IMVI melanoma it was 77.4%; with SK-MEL-28 melanoma it was 102%.
On to `CC(=O)C1CCC(C)=CC1=O` (stereo not given), for which the growth in the experiment on HCT-15 colon was 99.4%; in the experiment with HT29 colon, 103%; with SNB-75 CNS, 81.5%; in the experiment with SNB-19 CNS it was 101%; in the experiment with U251 CNS, 97.4%; with PC-3 prostate, 96.3%. The growth in the experiment on SK-MEL-5 melanoma was 108%; in the experiment with UACC-62 melanoma, 101%; in the experiment on LOX IMVI melanoma, 94%; in the experiment on SK-MEL-28 melanoma, 103%.
`COC(=O)CC/C(C)=N\Nc1ccc([N+](=O)[O-])cc1`: the growth with HCT-15 colon is 34.8%; in the experiment on HT29 colon, 46.6%; in the experiment on SNB-75 CNS, 91.5%; with SNB-19 CNS, 99.4%; in the experiment with U251 CNS, 68.4%; in the experiment on PC-3 prostate, 45.8%. Besides, the growth is 73.8% in the experiment on SK-MEL-5 melanoma, 26.6% in the experiment on UACC-62 melanoma, 16.2% in the experiment with LOX IMVI melanoma and 96% in the experiment on SK-MEL-28 melanoma.
As for `CN(C)c1nc(N)c(N=O)c(N)n1`, the growth in the experiment with HCT-15 colon was 111%; with HT29 colon, 117%; in the experiment with SNB-75 CNS, 98.5%; in the experiment with SNB-19 CNS it was 112%; in the experiment on U251 CNS it was 103%; in the experiment on PC-3 prostate it was 99.4%. The growth in the experiment on SK-MEL-5 melanoma is 110%; in the experiment on UACC-62 melanoma, 103%; with LOX IMVI melanoma, 99.1%; in the experiment with SK-MEL-28 melanoma, 114%.
On to `O=C(CNc1ccc(Cl)cc1)Nc1ccc(-c2nc3ccccc3s2)cc1`, for which the growth in the experiment with HCT-15 colon was -13.9% (active); in the experiment on HT29 colon, 47.9%; in the experiment on SNB-75 CNS, 60.1%; with SNB-19 CNS it was 63.6%; in the experiment with U251 CNS it was 26.3%; in the experiment on PC-3 prostate, 85.3%. Moreover, the growth was 25% with SK-MEL-5 melanoma, 30.1% in the experiment with UACC-62 melanoma, -41% (active) in the experiment with LOX IMVI melanoma and 99.5% in the experiment on SK-MEL-28 melanoma.
